# Results reported in PubChem BioAssay.
# Calls of active or inactive are those of the source.
# System: Wnt5a (protein binding on small-molecule microarray)
# Assay: small molecules binding Wnt5a protein – biophysical, small-molecule microarray, 635/667 nm fluorescence, primary screen (AID 1142);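 note: fluorescence read at 667 nm with signal to noise per printed feature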
# Conditions: 635 nm fluorescence, higher = more signal
row,Compound,composite z-score
1,COC(=O)[C@@]1(Cc2ccc(F)cc2)[C@H]2c3cc(C(=O)N4CCCC4)n(Cc4ccc(OC(F)(F)F)cc4)c3C[C@H]2CN1C(=O)c1ccccc1,-0.0554
2,O=C1OCCC/C=C\[C@H]2OC34C=CCN(Cc5ccccc5)C(=O)[C@H]3N(CCO)C(=O)[C@@H]4C12 (stereo not given in full),0.0691
3,COC(=O)[C@H](Cc1ccccc1)N1CC(C)(OC)O[C@@H](Cc2ccccc2)[C@H]1/C=C/C1CC1 (stereo not given in full),-0.0712
4,COc1c(C)cc(-c2cc3c(c(CCc4ccccc4)n2)[Si](C(C)C)(C(C)C)O[C@H]3c2ccccc2)cc1C,-0.169
5,[N-]=[N+]=Nc1ccccc1C[C@@]1(C(=O)NCc2ccccc2)N=C(c2ccc(OCCCO)cc2)O[C@@H]1c1ccccc1,0.967
6,C=C(CCCC)/C(=C/C[C@@H](OC(C)=O)c1ccc(OCCO)cc1)c1cc(C(=O)OC)ccc1OC,-0.0169
7,C=CCNC(=O)[C@H]1[C@@H]2C(=O)O[C@@H](c3ccccc3)[C@@H](c3ccccc3)N2[C@@H](c2ccc(OCCO)cc2)[C@]12C(=O)Nc1ccc(C#Cc3ccc(OC)cc3)cc12,0.4
8,CC(C)N1C(=O)[C@@]2(Cc3ccccc31)c1ccccc1C(=O)N(Cc1ccccc1C(F)(F)F)[C@H]2c1ccc(CO)cc1,0.15
9,COC(=O)c1ccc(OC)c(/C=C\CC(OC(=O)c2ccncc2)c2ccccc2)c1 (stereo not given),0.114
10,O=C(NC1CC1)[C@@H]1c2ccccc2C(=O)N(C2CCCCC2)[C@H]1c1ccc(CO)cc1,0.0033

# System: not listed separately
# Assay: ATP-based viability of Huh7 replicon cells – cell-based, CellTiter-Glo luminescence, basal, 48 h, cytotoxicity control for HCV replication inhibitor project, primary screen (AID 1143);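 note: Huh7 hepatoma cells carrying a hepatitis C replication reporter with no stimulus; test concentration not given here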
# Conditions: higher = more signal, called active from +8 up or from −8 down
row,Compound,z-score
1,COC(=O)C(CC#Cc1ccc2c(c1)[C@]1(C(=O)N2)[C@H](c2ccc(OCCO)cc2)N2[C@H](c3ccccc3)[C@H](c3ccccc3)OC(=O)[C@H]2[C@@H]1C(N)=O)C(=O)OC,-2.24 (inactive)
2,COC(=O)C(CC#Cc1ccc2c(c1)[C@]1(C(=O)N2)[C@H](c2ccccc2OCCO)N2[C@H](c3ccccc3)[C@H](c3ccccc3)OC(=O)[C@H]2[C@@H]1C(=O)N1CCN(c2ncccn2)CC1)C(=O)OC,-4.92 (inactive)
3,COC(=O)Cn1c(C(=O)N(C)C)cc2c1C[C@H]1CN(C(=O)c3ccccc3)[C@@](Cc3ccccc3)(C(=O)OC)[C@@H]21,-0.273 (inactive)
4,COC(=O)[C@@]1(Cc2ccc(OC)cc2)[C@@H]2[C@@H](CC(=O)[C@H]2CC(=O)C(=O)N(C)C)CN1C(=O)c1ccccc1,-3.89 (inactive)
5,COC(=O)[C@@]1(Cc2ccccc2)[C@H]2c3cc(C(=O)N(C)C)n(Cc4nc5ccccc5[nH]4)c3C[C@H]2CN1C(=O)c1ccccc1,-2.07 (inactive)
6,COCCOC(=O)N1C(=O)[C@@]2(c3cc(C#CCCO)ccc31)[C@H](C(=O)N1CCN(c3ncccn3)CC1)[C@H]1C(=O)O[C@H](c3ccccc3)[C@H](c3ccccc3)N1[C@@H]2c1ccc(OCCO)cc1,-0.445 (inactive)
7,C=C(CCCC)/C(=C/C[C@@H](OC(C)=O)c1cccc(OCCO)c1)c1cc(C(=O)OC)ccc1OC,-0.917 (inactive)
8,C=CCOC(=O)[C@H]1[C@@H]2C(=O)O[C@@H](c3ccccc3)[C@@H](c3ccccc3)N2[C@@H](c2ccc(OCCOC(=O)[C@H]3C[C@H]4C(=O)NCC(=O)N4[C@H]3c3cccc(OCCO)c3)cc2)[C@]12C(=O)Nc1ccc(I)cc12,-0.469 (inactive)
9,CCOC(=O)C=C1C[C@@H](c2cccc([N+](=O)[O-])c2)O[C@@H](c2cccc([N+](=O)[O-])c2)O1,-3.18 (inactive)
10,COc1ccc(C#Cc2ccc3c(c2)[C@]2(C(=O)N3)[C@H](c3ccccc3OCCO)N3[C@H](c4ccccc4)[C@H](c4ccccc4)OC(=O)[C@H]3[C@@H]2C(=O)NC[C@H](O)c2ccccc2)cc1,-5.57 (inactive)
11,C=CC[C@H](O)c1ccc(O)c2ccccc12,0.273 (inactive)
12,Cc1ccc(S[C@]2(C(=O)NCCN3CCOCC3)CC(=O)N(C(C)C)[C@@H]2c2ccc(CO)cc2I)cc1,-2.88 (inactive)
13,CN(C)C(=O)[C@]1(CCS(=O)(=O)c2ccccc2)N=C(c2ccc(OCCCO)cc2)O[C@@H]1c1ccccc1CN=[N+]=[N-],-0.915 (inactive)
14,C[C@H]1C2[C@H](Cc3ccccc3)NC(=O)[C@]23C(=O)N[C@@H](Cc2ccccc2)C(=O)N2CCC[C@H]2C(=O)NC/C=C/CC/C=C/C3[C@@H]2O[C@]12C (stereo not given in full),-2.38 (inactive)
15,C=CCN1C(=O)[C@]2(O[C@H](CCO)[C@@H]([Si](C)(C)c3ccc(OC)cc3)[C@@H]2C)c2cc(N3C(=O)c4ccccc4Oc4ccccc43)ccc21,-7.94 (inactive)
16,CO[C@H]1O[C@H](CO)[C@@H](OC(=O)Nc2ccccc2)[C@@H]2OC(=O)[C@@H](Cc3ccccc3)C/C=C/C[C@H](Cc3ccccc3)C(=O)O[C@@H]12,-0.0611 (inactive)
17,COC(=O)[C@@]1(Cc2ccc(OC)cc2)[C@H]2c3cc(C(=O)N(C)C)n(Cc4c(CO)[nH]cc(C)c4=O)c3C[C@H]2CN1C(=O)c1ccccc1,-0.0137 (inactive)
18,COc1cccc(C)c1NC(=O)O[C@H]1[C@H](OC(=O)Nc2ccccc2-c2ccccc2)[C@@H](OC(=O)Nc2ccccc2-c2ccccc2)[C@@H](OC)O[C@@H]1CO,-5.6 (inactive)

row,Compound,z-score
1,CCCNC(=O)[C@@]1(Sc2ccc(C)cc2)CC(=O)N(Cc2cc(C(F)(F)F)cc(C(F)(F)F)c2)[C@@H]1c1ccc(CO)cc1,-4.41 (inactive)
2,COC(=O)[C@@]1(Cc2ccc(F)cc2)[C@H]2c3cc(C(=O)N(C)C)n(Cc4ccc(C(F)(F)F)nc4)c3C[C@H]2CN1C(=O)c1ccccc1,-3.01 (inactive)
3,COC(=O)[C@@]1(Cc2ccccc2)[C@H]2c3cc(C(=O)N(C)C)n(Cc4ccc(Cl)c(C(F)(F)F)c4)c3C[C@H]2CN1C(=O)c1ccccc1,-3.79 (inactive)
4,CN1C(=O)C2C=CC(C(O)c3ccc(I)cc3)N(N(c3ccccc3)c3ccccc3)C2C1=O (stereo not given),-0.619 (inactive)
5,Cc1ccc(S[C@]2(C(=O)NCc3ccccc3)CC(=O)N(Cc3ccccc3C(F)(F)F)[C@@H]2c2ccc(CO)cc2I)cc1,-1.5 (inactive)
6,COCCCNC(=O)[C@@]1(CCC(=O)OC(C)(C)C)N=C(c2ccc(OCCCO)cc2)O[C@H]1c1ccccc1,0.0272 (inactive)
7,C=C(COC)/C(=C/C[C@@H](OC(C)=O)c1cccc(OCCO)c1)c1cnc2ccccc2c1,-2.14 (inactive)
8,COC(=O)[C@@]1(Cc2ccc(F)cc2)[C@H]2c3cc(C(=O)N4CCCC4)n(Cc4ccc(OC(F)(F)F)cc4)c3C[C@H]2CN1C(=O)c1ccccc1,-0.0066 (inactive)
9,O=C1OCCC/C=C\[C@H]2OC34C=CCN(Cc5ccccc5)C(=O)[C@H]3N(CCO)C(=O)[C@@H]4C12 (stereo not given in full),0.347 (inactive)
10,COC(=O)[C@H](Cc1ccccc1)N1CC(C)(OC)O[C@@H](Cc2ccccc2)[C@H]1/C=C/C1CC1 (stereo not given in full),-0.628 (inactive)
11,COc1c(C)cc(-c2cc3c(c(CCc4ccccc4)n2)[Si](C(C)C)(C(C)C)O[C@H]3c2ccccc2)cc1C,-2.84 (inactive)
12,[N-]=[N+]=Nc1ccccc1C[C@@]1(C(=O)NCc2ccccc2)N=C(c2ccc(OCCCO)cc2)O[C@@H]1c1ccccc1,-5.24 (inactive)
13,C=C(CCCC)/C(=C/C[C@@H](OC(C)=O)c1ccc(OCCO)cc1)c1cc(C(=O)OC)ccc1OC,-3.57 (inactive)
14,C=CCNC(=O)[C@H]1[C@@H]2C(=O)O[C@@H](c3ccccc3)[C@@H](c3ccccc3)N2[C@@H](c2ccc(OCCO)cc2)[C@]12C(=O)Nc1ccc(C#Cc3ccc(OC)cc3)cc12,-3.41 (inactive)
15,CC(C)N1C(=O)[C@@]2(Cc3ccccc31)c1ccccc1C(=O)N(Cc1ccccc1C(F)(F)F)[C@H]2c1ccc(CO)cc1,-0.222 (inactive)
16,COC(=O)c1ccc(OC)c(/C=C\CC(OC(=O)c2ccncc2)c2ccccc2)c1 (stereo not given),-3.7 (inactive)
17,O=C(NC1CC1)[C@@H]1c2ccccc2C(=O)N(C2CCCCC2)[C@H]1c1ccc(CO)cc1,-1.49 (inactive)
